# According to paper PMC7862700, “An all-to-all approach to the identification of sequence-specific readers for epigenetic DNA modifications on cytosine”:
# Legend:
# Assay in all cases: DAPPL (digital affinity profiling via proximity ligation, sequencing); 10 mM Tris-HCl pH 7.5, 50 mM NaCl, 1 mM DTT, 4% glycerol, room temperature, 30 min; GST-TFs on glutathione beads, 16-mer random dsDNA library, 0.1% formaldehyde crosslink after washing; high values mean tight binding
# FLI1 = molecular target: T1, FLI1 (Homo sapiens, UniProt Q01543 1-452); settings: protein: recombinant; tags: N-terminal GST; dsDNA, one strand shown
# T1 sequence: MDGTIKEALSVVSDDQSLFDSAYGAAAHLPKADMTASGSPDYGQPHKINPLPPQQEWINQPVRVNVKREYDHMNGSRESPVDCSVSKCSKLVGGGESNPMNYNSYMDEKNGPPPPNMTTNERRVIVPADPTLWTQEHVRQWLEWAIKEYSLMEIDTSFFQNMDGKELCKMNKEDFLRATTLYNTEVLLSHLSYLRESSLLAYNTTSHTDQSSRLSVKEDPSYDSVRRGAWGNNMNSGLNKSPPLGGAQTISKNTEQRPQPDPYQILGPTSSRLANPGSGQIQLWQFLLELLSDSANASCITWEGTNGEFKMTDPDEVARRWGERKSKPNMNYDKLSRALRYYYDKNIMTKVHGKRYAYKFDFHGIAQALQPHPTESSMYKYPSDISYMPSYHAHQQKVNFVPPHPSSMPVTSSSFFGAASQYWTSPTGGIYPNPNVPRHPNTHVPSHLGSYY
# Outline: (§1)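 Sequencing on an Illumina NextSeq500 followed washing, crosslinking with 0.1% formaldehyde, proximity ligation (BsaI/T4 ligase, 1 h, 37 °C) and PCR amplification of pools that had been incubated for 30 min at room temperature with 200 nmole of a random double-stranded 16-mer DNA library in Tris/NaCl/DTT/glycerol buffer. Each pool held DNA-barcoded human transcription factors, expressed in yeast as GST fusions and captured on glutathione beads, plus a tag-only sample. Binding signal is a hexamer's read frequency for a factor divided by its frequency in the tag-only sample.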
# ELK1 = molecular target: T2, ELK1 (Homo sapiens, UniProt P19419 1-428); settings: protein: recombinant; tags: N-terminal GST; dsDNA, one strand shown
# T2 sequence: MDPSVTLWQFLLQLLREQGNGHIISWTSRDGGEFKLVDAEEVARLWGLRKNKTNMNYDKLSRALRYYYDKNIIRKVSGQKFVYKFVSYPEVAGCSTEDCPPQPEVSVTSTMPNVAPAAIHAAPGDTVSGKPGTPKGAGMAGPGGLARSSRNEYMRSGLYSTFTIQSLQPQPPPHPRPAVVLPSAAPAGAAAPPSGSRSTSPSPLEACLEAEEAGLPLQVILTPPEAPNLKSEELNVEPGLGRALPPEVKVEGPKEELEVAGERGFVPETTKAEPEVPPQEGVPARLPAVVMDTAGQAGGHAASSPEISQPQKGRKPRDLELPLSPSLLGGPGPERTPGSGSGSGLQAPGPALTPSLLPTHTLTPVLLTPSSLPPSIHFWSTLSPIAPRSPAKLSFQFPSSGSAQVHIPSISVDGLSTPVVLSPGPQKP
# Outline: as §1
# GABPA = molecular target: T3, GABPA (Homo sapiens, UniProt Q06546 1-454); settings: protein: recombinant; tags: N-terminal GST; dsDNA, one strand shown
# T3 sequence: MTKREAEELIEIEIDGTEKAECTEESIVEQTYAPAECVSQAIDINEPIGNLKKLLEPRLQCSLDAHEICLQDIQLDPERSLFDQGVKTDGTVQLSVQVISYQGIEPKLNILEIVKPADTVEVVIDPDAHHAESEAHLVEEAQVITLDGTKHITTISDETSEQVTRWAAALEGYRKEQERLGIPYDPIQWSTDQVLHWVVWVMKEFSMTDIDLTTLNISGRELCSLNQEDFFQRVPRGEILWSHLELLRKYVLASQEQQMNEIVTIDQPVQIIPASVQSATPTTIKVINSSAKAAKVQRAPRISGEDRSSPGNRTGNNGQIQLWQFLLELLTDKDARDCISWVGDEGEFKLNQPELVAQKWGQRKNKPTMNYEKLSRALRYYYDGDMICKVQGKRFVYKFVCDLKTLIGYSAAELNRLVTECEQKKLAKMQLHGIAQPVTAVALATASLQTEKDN
# Outline: as §1
# ERG = molecular target: T4, ERG (Homo sapiens, UniProt P11308 1-479); settings: protein: recombinant; tags: N-terminal GST; dsDNA, one strand shown
# T4 sequence: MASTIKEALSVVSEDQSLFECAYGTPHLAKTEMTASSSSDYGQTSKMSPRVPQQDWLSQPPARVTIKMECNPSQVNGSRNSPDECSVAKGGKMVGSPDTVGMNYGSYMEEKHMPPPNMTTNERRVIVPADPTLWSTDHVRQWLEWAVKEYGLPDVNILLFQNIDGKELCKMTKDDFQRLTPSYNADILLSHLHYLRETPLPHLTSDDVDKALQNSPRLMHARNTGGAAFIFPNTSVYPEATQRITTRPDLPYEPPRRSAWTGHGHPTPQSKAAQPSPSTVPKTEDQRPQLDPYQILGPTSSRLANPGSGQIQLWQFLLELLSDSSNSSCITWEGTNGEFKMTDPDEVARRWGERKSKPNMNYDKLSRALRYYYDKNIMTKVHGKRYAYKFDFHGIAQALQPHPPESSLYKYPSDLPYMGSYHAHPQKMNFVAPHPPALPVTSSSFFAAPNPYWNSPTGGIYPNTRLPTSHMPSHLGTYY
# Outline: as §1
# ELF1 = ELF1 (Homo sapiens, UniProt P32519 1-619); settings: protein: recombinant; tags: N-terminal GST; dsDNA, one strand shown
# ELF1, sequence (P32519 whole entry): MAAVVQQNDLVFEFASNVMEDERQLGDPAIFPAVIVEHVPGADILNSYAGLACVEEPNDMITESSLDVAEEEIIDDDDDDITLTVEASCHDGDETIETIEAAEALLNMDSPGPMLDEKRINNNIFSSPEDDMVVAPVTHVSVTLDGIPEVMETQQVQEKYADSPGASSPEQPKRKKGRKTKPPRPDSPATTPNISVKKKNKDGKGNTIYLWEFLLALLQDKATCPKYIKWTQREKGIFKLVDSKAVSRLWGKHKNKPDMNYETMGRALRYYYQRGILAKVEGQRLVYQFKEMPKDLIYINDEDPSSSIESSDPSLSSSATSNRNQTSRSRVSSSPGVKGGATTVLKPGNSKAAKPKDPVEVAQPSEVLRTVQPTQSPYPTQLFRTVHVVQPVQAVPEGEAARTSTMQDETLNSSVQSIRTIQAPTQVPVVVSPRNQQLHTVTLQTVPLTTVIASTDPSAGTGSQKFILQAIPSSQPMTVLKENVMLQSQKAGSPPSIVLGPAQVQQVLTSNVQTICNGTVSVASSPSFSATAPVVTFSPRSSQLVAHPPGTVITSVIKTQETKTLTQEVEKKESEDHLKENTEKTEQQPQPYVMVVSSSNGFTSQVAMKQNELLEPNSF
# Outline: as §1
# EHF = molecular target: T5, EHF (Homo sapiens, UniProt Q9NZC4 1-300); settings: protein: recombinant; tags: N-terminal GST; dsDNA, one strand shown
# T5 sequence: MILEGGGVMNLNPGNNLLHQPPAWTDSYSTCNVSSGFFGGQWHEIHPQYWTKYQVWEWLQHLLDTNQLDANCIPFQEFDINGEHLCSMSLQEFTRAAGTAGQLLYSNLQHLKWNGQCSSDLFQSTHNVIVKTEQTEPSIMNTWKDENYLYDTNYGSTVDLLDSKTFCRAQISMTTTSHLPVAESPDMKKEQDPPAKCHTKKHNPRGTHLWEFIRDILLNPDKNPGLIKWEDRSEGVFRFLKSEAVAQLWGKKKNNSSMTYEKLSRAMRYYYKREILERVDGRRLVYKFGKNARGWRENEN
# Outline: as §1
# SPI1 = SPI1 (Homo sapiens, UniProt P17947 1-270); settings: protein: recombinant; tags: N-terminal GST; dsDNA, one strand shown
# Outline: as §1
# SPIB = SPIB (Homo sapiens, UniProt Q01892 1-262); settings: protein: recombinant; tags: N-terminal GST; dsDNA, one strand shown
# SPIB, sequence (Q01892 whole entry): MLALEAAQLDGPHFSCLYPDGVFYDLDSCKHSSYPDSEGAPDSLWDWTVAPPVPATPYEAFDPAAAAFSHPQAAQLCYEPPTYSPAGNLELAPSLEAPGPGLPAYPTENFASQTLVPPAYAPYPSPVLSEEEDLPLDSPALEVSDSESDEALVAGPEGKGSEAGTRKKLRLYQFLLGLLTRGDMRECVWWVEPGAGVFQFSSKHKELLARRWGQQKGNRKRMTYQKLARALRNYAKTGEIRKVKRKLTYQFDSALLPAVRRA
# Outline: as §1
# ELK3 = molecular target: T6, ELK3 (Homo sapiens, UniProt P41970 1-407); settings: protein: recombinant; tags: N-terminal GST; dsDNA, one strand shown
# T6 sequence: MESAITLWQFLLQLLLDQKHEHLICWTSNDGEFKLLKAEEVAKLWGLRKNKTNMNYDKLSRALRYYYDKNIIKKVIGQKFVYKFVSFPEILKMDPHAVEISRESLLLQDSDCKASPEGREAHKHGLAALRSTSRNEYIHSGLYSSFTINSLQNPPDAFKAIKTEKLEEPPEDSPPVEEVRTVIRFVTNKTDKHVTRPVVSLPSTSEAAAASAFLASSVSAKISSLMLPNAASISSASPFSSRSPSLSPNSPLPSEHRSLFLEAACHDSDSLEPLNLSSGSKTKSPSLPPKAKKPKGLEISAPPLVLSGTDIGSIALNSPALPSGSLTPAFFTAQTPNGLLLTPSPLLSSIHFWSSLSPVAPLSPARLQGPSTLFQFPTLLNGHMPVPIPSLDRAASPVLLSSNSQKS
# Outline: as §1
# FEV = molecular target: T7, FEV (Homo sapiens, UniProt Q99581 1-238); settings: protein: recombinant; tags: N-terminal GST; dsDNA, one strand shown
# T7 sequence: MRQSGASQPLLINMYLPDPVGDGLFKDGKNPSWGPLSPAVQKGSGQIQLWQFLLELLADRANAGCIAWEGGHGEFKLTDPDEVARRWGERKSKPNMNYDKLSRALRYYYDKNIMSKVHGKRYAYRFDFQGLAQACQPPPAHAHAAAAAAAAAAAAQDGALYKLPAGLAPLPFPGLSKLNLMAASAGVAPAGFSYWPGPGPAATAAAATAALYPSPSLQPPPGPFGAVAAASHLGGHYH
# Outline: as §1
# ETV5 = ETV5 (Homo sapiens, UniProt P41161 1-510); settings: protein: recombinant; tags: N-terminal GST; dsDNA, one strand shown
# ETV5, sequence (P41161 whole entry): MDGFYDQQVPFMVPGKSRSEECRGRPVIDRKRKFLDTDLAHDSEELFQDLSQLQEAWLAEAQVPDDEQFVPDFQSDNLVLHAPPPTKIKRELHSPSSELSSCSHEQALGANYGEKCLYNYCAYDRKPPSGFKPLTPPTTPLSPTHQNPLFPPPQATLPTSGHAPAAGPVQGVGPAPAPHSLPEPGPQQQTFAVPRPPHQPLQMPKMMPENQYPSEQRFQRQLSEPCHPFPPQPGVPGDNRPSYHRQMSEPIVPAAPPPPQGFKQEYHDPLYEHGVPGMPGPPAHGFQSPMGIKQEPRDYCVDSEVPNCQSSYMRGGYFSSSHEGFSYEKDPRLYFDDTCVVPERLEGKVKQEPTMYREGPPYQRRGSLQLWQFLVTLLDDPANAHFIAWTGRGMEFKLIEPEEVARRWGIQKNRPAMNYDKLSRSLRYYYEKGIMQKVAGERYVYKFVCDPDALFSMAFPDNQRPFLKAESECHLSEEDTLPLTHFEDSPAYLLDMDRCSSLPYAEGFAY
# Outline: as §1
# HSF1 = HSF1 (Homo sapiens, UniProt Q00613 1-529); settings: protein: recombinant; tags: N-terminal GST; chain copies: 3; dsDNA, one strand shown
# HSF1, sequence (Q00613 whole entry): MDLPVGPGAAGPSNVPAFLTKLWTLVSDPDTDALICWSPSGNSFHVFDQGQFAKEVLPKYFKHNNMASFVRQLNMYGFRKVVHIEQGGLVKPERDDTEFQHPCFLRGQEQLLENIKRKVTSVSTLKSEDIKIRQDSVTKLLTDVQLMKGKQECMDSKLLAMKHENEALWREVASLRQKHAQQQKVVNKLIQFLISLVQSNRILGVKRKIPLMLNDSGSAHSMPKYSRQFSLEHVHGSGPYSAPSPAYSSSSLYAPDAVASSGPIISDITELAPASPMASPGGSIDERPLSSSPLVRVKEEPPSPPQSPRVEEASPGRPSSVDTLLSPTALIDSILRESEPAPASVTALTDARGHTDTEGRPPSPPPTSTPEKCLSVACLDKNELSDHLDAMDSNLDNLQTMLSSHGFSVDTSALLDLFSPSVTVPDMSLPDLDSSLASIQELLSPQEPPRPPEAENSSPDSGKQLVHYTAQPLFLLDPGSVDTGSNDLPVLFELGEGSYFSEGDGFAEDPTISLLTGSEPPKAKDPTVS
# Outline: as §1
# SPIC = molecular target: T8, SPIC (Homo sapiens, UniProt Q8N5J4 1-248); settings: protein: recombinant; tags: N-terminal GST; dsDNA, one strand shown
# T8 sequence: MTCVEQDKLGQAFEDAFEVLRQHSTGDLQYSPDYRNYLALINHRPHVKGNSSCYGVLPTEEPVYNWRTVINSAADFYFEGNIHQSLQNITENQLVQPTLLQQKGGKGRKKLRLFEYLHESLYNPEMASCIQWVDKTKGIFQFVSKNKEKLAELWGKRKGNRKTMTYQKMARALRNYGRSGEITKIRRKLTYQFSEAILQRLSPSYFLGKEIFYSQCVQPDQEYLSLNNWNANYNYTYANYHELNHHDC
# Outline: as §1
# ELF4 = ELF4 (Homo sapiens, UniProt Q99607 1-663); settings: protein: recombinant; tags: N-terminal GST; dsDNA, one strand shown
# ELF4, sequence (Q99607 whole entry): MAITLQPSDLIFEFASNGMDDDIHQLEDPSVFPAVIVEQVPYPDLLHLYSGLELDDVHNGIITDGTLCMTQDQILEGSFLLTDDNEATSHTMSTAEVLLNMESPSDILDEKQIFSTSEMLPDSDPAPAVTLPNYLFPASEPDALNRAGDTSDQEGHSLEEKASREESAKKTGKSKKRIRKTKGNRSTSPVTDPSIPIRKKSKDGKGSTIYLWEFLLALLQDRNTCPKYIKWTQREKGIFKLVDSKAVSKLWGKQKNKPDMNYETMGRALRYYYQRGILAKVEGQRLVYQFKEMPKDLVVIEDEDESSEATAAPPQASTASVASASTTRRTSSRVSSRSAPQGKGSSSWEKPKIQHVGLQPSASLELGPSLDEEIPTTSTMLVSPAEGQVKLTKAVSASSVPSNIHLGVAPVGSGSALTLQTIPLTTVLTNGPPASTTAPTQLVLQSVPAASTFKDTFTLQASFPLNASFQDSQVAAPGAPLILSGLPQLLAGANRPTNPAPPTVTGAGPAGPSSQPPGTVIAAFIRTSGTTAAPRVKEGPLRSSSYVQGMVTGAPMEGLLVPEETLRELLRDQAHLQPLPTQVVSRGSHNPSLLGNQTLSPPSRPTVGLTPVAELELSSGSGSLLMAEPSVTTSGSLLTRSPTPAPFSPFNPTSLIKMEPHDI
# Outline: as §1
# ELK4 = molecular target: T9, ELK4 (Homo sapiens, UniProt P28324-2 1-405); settings: protein: recombinant; tags: N-terminal GST; dsDNA, one strand shown
# T9 sequence: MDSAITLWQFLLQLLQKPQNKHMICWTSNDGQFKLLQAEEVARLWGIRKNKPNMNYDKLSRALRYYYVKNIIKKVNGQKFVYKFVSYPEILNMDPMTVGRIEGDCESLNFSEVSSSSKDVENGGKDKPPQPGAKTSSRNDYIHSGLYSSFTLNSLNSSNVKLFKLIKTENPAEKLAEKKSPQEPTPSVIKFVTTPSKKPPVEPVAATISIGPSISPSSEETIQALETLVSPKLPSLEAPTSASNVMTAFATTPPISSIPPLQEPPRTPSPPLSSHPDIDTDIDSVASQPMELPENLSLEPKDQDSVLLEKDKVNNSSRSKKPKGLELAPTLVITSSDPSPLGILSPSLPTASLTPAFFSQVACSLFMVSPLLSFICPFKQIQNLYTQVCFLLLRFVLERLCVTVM
# Outline: as §1
# ETV2 = molecular target: T10, ETV2 (Homo sapiens, UniProt O00321 1-342); settings: protein: recombinant; tags: N-terminal GST; dsDNA, one strand shown
# T10 sequence: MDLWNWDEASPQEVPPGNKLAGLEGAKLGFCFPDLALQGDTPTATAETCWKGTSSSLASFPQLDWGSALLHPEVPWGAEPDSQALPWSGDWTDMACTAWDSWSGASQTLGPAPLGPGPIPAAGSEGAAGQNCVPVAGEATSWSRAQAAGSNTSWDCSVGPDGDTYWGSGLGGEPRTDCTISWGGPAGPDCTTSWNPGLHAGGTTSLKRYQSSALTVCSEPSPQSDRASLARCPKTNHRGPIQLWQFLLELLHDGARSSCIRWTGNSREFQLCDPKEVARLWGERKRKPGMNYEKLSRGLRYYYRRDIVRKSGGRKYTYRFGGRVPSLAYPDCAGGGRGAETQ
# Outline: as §1
# ELF3 = molecular target: T11, ELF3 (Homo sapiens, UniProt P78545 1-371); settings: protein: recombinant; tags: N-terminal GST; dsDNA, one strand shown
# T11 sequence: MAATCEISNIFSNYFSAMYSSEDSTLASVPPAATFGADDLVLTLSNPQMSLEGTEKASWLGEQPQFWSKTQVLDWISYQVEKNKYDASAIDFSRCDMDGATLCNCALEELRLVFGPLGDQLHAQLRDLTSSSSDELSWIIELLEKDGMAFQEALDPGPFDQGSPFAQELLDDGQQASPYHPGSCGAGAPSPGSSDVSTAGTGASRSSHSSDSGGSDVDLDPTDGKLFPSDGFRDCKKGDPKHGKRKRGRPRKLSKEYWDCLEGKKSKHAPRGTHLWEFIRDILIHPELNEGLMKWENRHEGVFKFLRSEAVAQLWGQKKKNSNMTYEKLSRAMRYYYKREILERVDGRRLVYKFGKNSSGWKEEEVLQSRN
# Outline: as §1
# CRX = CRX (Homo sapiens, UniProt O43186 1-299); settings: protein: recombinant; tags: N-terminal GST; dsDNA, one strand shown
# CRX, sequence (O43186 whole entry): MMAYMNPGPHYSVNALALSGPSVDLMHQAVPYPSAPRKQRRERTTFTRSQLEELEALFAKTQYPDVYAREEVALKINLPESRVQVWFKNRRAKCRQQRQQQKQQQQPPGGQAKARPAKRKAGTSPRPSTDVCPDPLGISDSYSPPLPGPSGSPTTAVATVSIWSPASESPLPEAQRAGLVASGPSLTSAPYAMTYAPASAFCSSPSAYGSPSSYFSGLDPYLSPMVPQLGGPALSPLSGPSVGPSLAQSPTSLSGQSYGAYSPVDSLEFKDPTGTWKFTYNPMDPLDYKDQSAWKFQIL
# Outline: as §1
# ETV1 = ETV1 (Homo sapiens, UniProt P50549 1-477); settings: protein: recombinant; tags: N-terminal GST; dsDNA, one strand shown
# ETV1, sequence (P50549 whole entry): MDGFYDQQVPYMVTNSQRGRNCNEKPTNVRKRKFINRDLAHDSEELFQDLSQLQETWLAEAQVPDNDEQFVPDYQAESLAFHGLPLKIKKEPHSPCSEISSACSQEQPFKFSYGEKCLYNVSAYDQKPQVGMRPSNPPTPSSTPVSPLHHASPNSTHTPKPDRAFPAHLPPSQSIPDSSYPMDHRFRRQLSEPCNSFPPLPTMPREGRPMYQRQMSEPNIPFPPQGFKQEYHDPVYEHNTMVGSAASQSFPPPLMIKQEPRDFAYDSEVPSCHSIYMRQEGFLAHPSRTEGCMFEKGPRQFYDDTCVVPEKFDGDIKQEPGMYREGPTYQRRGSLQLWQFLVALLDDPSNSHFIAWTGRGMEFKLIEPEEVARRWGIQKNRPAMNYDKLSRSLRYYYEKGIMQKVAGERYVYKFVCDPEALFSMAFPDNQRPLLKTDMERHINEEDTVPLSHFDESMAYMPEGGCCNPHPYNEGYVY
# Outline: as §1
sequence,measurement,setting,value
CTGTTT,binding signal,FLI1,"1.48 fold enrichment (6-mer frequency, TF over GST control)"
same,binding signal,ELK1,"1.36 fold enrichment (6-mer frequency, TF over GST control)"
same,binding signal,GABPA,"1.41 fold enrichment (6-mer frequency, TF over GST control)"
same,binding signal,ERG,"1.4 fold enrichment (6-mer frequency, TF over GST control)"
same,binding signal,ELF1,"1.4 fold enrichment (6-mer frequency, TF over GST control)"
same,binding signal,EHF,"1.34 fold enrichment (6-mer frequency, TF over GST control)"
same,binding signal,SPI1,"1.6 fold enrichment (6-mer frequency, TF over GST control)"
same,binding signal,SPIB,"1.43 fold enrichment (6-mer frequency, TF over GST control)"
same,binding signal,ELK3,"1.34 fold enrichment (6-mer frequency, TF over GST control)"
same,binding signal,FEV,"1.41 fold enrichment (6-mer frequency, TF over GST control)"
same,binding signal,ETV5,"1.42 fold enrichment (6-mer frequency, TF over GST control)"
same,binding signal,HSF1,"1.13 fold enrichment (6-mer frequency, TF over GST control)"
same,binding signal,SPIC,"1.31 fold enrichment (6-mer frequency, TF over GST control)"
same,binding signal,ELF4,"1.38 fold enrichment (6-mer frequency, TF over GST control)"
same,binding signal,ELK4,"1.29 fold enrichment (6-mer frequency, TF over GST control)"
same,binding signal,ETV2,"1.4 fold enrichment (6-mer frequency, TF over GST control)"
same,binding signal,ELF3,"1.14 fold enrichment (6-mer frequency, TF over GST control)"
same,binding signal,CRX,"1.08 fold enrichment (6-mer frequency, TF over GST control)"
same,binding signal,ETV1,"1.5 fold enrichment (6-mer frequency, TF over GST control)"
